Data as given in article PMC5540273 (PLoS ONE, 2017).

Assays:
Conditions in all cases: concentration: 1 μM, replicates: in singlicate; n = 1
PAK3 = test system: PAK3
PAK4 = test system: PAK4
PAK6 = test system: PAK6
PAK7 = test system: PAK7
PCTK1 = test system: T1, PCTK1
T1 construct: gene CDK16

PCTK2 = test system: T2, PCTK2
T2 construct: gene CDK17

PCTK3 = test system: T3, PCTK3
T3 construct: gene CDK18

PDGFRA = test system: PDGFRA
PDGFRB = test system: PDGFRB
PDPK1 = test system: PDPK1
PFTAIRE2 = test system: PFTAIRE2
PFTK1 = test system: T4, PFTK1
T4 construct: gene CDK14

PHKG1 = test system: PHKG1
PHKG2 = test system: PHKG2
PIK3C2B = test system: PIK3C2B
PIK3C2G = test system: PIK3C2G
PIK3CA = test system: PIK3CA
PIK3CB = test system: PIK3CB
PIK3CD = test system: PIK3CD
PIK3CG = test system: PIK3CG
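Also: KINOMEscan kinase panel screen.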

Row | SMILES | %Inh (PAK3) [%] | %Inh (PAK4) [%] | %Inh (PAK6) [%] | %Inh (PAK7) [%] | %Inh (PCTK1) [%] | %Inh (PCTK2) [%] | %Inh (PCTK3) [%] | %Inh (PDGFRA) [%] | %Inh (PDGFRB) [%] | %Inh (PDPK1) [%] | %Inh (PFTAIRE2) [%] | %Inh (PFTK1) [%] | %Inh (PHKG1) [%] | %Inh (PHKG2) [%] | %Inh (PIK3C2B) [%] | %Inh (PIK3C2G) [%] | %Inh (PIK3CA) [%] | %Inh (PIK3CB) [%] | %Inh (PIK3CD) [%] | %Inh (PIK3CG) [%]
1 | Cc1cccc2c(-c3ccncn3)c(-c3ccc(F)cc3)nn12 [GW515532] | 29 | 0 | 0 | 3 | 0 | 0 | 0 | 0 | 10 | 17 | 9 | 8 | 0 | 0 | 0 | 0 | 0 | 0 | 5 | 0
2 | CCn1c(-c2ccccc2)nc2cnccc21 [SB-733416] | 14 | 0 | 0 | 0 | 4 | 0 | 0 | 0 | 16 | 0 | 0 | 27 | 0 | 0 | 0 | 0 | 0 | 0 | 13 | 0
3 | CS(=O)(=O)CCNCc1nc(-c2ccc3ncnc(Nc4ccc5c(cnn5Cc5ccccc5)c4)c3c2)cs1.Cl.Cl [GW569716] | 22 | 0 | 0 | 0 | 0 | 0 | 16 | 0 | 10 | 0 | 0 | 6 | 0 | 0 | 53 | 0 | 0 | 0 | 1 | 0
4 | COc1cc2ncnc(Nc3cccc(Br)c3)c2cc1OC.Cl [GI230329] | 0 | 0 | 0 | 12 | 0 | 0 | 2 | 0 | 16 | 11 | 14 | 16 | 15 | 0 | 8 | 0 | 0 | 2 | 0 | 0
5 | CC(=O)c1c(C)c2cnc(Nc3ccc(N4CCNCC4)cn3)nc2n(C2CCCC2)c1=O | 6 | 0 | 0 | 0 | 0 | 10 | 8 | 0 | 0 | 0 | 0 | 5 | 10 | 12 | 0 | 0 | 3 | 0 | 0 | 12
6 | COc1ccc(CSc2nnc(-c3ccc4nccn4c3)o2)cc1C(F)(F)F | 0 | 16 | 35 | 22 | 13 | 8 | 3 | 28 | 0 | 0 | 0 | 4 | 0 | 0 | 21 | 12 | 15 | 11 | 29 | 32
7 | COC(=O)c1cccc(NC(=O)NC2CCN(c3ccnc(Nc4ccc(OC)cc4)n3)C2)c1 (stereo not drawn) [GSK1379746] | 0 | 0 | 0 | 0 | 0 | 0 | 0 | 0 | 35 | 0 | 10 | 27 | 19 | 0 | 20 | 0 | 0 | 0 | 30 | 0
8 | O=C(Nc1n[nH]c2nc(-c3ccco3)c(Br)cc12)C1CCN(Cc2ccccc2)C1.O=C(O)[C@H](O)[C@@H](O)C(=O)O (stereo not drawn) [SB-742034] | 12 | 0 | 0 | 8 | 86 | 83 | 76 | 7 | 30 | 18 | 0 | 27 | 3 | 4 | 16 | 13 | 0 | 2 | 0 | 4
9 | Cc1ccc(NC(=O)Nc2ccc(Cl)c(C(F)(F)F)c2)cc1-c1ccc(C(=O)Nc2ccncc2)cc1 [GSK1398470] | 22 | 0 | 0 | 2 | 0 | 6 | 14 | 19 | 97.5 | 26 | 21 | 0 | 23 | 4 | 0 | 2 | 9 | 0 | 0 | 10
10 | COc1ccc2cc(-c3nc(-c4ccccc4C(C)C)[nH]c3-c3ccncc3)ccc2c1 [SB-660566] | 30 | 0 | 0 | 0 | 51 | 0 | 2 | 0 | 7 | 0 | 12 | 17 | 0 | 0 | 0 | 0 | 0 | 0 | 0 | 0
11 | Cc1ccccc1-c1cc(-c2c[nH]nc2-c2ccccn2)ccn1 [GW680061] | 0 | 0 | 0 | 0 | 2 | 7 | 20 | 0 | 41 | 0 | 0 | 0 | 0 | 0 | 0 | 0 | 0 | 0 | 4 | 0
12 | Cc1ccccc1Cn1ccn2c(=O)cc(N3CCOCC3)nc12 [GSK2269905] | 0 | 0 | 0 | 0 | 1 | 0 | 0 | 0 | 13 | 0 | 0 | 12 | 0 | 0 | 0 | 0 | 0 | 99.9 | 57 | 0
